# A selection follows.
# aSyn UTR act – Activators via SNCA 5'UTR binding, MLPCN; AID 1814; activity score, % (tested at 7.5 µM), hits read low; 7.1% of 300,000 active; alpha-synuclein 5'UTR reporter, activators screen; in the data active means activity score below about -60%
# * = called active by the depositor.
SMILES,aSyn UTR act
NC(=S)N/N=C/c1ccc2c(c1)OCCO2,-76*
CN1C(=O)/C(=C2\SC(=S)N(CCCCCC(=O)O)C2=O)c2ccccc21,-67*
c1ccc2sc(-c3ccncc3)nc2c1,-111*
CCCOc1ccc(-c2nc(=S)[nH][nH]2)cc1,-77*
Clc1ccc2nc(N3CCCCC3)[nH]c2c1,-123*
CCN(CC)c1ccc(NC(=O)c2ccccc2F)cc1,-411*
Cc1c(NC(=O)c2ccc(C(C)(C)C)cc2)cccc1[N+](=O)[O-],-133*
Cn1cc(/C=C(\NC(=O)c2ccccc2Cl)C(=O)NCCN2CCOCC2)c2ccccc21,-72*
COc1cc(C2=NOC(C(=O)Nc3ccc(C(C)=O)cc3)C2)cc(OC)c1OC (stereo unspecified),-80*
CCOC(=O)c1c(N/N=C/c2ccncc2)n[nH]c1C,-81*
CNS(=O)(=O)c1ccc(NC(=O)c2ccccn2)cc1,-73*
COC(=O)CCN1CCc2cc(N=Nc3ccc([N+](=O)[O-])cc3)ccc21,-96*
CCOC(=O)C(=O)N(Nc1ccc(C)cc1)c1ccc(C)cc1,-178*
CCOC(=O)C(NC(=O)c1ccccc1Cl)(Nc1ccc(C)c(C)c1)C(F)(F)F (stereo unspecified),-81*
NC(=Nc1ccc(Br)cc1)c1ccccc1,-75*
CCc1ccc(-c2cc(C(=O)NCc3ccccn3)c3ccccc3n2)cc1,-227*
COC(=O)c1sccc1NC(=O)/C=C/c1ccc(Cl)cc1Cl,-206*
Fc1ccc(C[n+]2csc3ccccc32)cc1,-109*
CCC(=O)Nc1c(C(=O)Nc2cccc(OC)c2)oc2ccccc12,-123*
N/C(=N\OC(=O)COc1ccccc1)c1ccccn1,-69*
Cc1nnc(NC(=O)c2ccc3ccccc3n2)s1,-152*
COc1ccc(C2C(CC(=O)O)=C(Nc3ccccc3)C(=O)N2c2ccccc2)cc1 (stereo unspecified),-86*
CC(C)c1ccc(-c2nnc(N)s2)cc1,-102*
c1cncc(-c2csc(NCc3ccco3)n2)c1,-92*
O=C(Nc1ccc(O)c2c(=O)cc(-c3cccc(Cl)c3)oc12)c1cccc(Cl)c1,61
SMILES,aSyn UTR act
CCOC(=O)CNC(=O)c1sc(NC(=O)c2ccccc2F)nc1C,-151*
Cc1cc(C(=O)NCc2csc(-c3ccccc3)n2)no1,-82*
COc1cccc(NC(=O)c2cnc(SCC(=O)NCc3ccc4c(c3)OCO4)n(C)c2=O)c1,-82*
O=c1sc(Nc2ccccc2)nc2ccsc12,-111*
Cc1occc1C(=O)NNC(=O)c1ccccc1F,-82*
COc1ccc2[nH]c3c(=O)n4c(nc3c2c1)SCCC4,-92*
Fc1ccc(CSc2nnc(-c3ccccn3)o2)cc1,-196*
Cc1cc(C)n(CC(=O)NC2CCCc3c2cnn3-c2ccc(C)c(C)c2)n1 (stereo unspecified),-84*
Cc1ccc(NC(=O)c2ccc3ncsc3c2)cc1S(=O)(=O)N(C)C,-148*
Clc1ccc2c(N/N=C/c3cccnc3)ccnc2c1,-81*
COc1ccc2nc(NC(=O)CSc3nnnn3C)sc2c1,-122*
O=C(Nc1nnc(-c2cccc(F)c2)s1)Nc1ccccc1F,-98*
Cc1ccc(/C=C2\CCC(C3CCCC3)C2=O)cc1 (stereo unspecified),-105*
CCn1c(SCC(=O)N=Nc2c(O)[nH]c3ccccc23)nc2ccccc21,-79*
C/C(=N\NC(=O)c1c([N+](=O)[O-])c(C)nn1C)c1ccc(NC(=O)c2ccc(C)o2)cc1,-104*
CC(=O)Oc1ccc([C@@H]2COc3c(ccc4c3C=CC(C)(C)O4)C2)c(OC(C)=O)c1,-152*
CC1(C)Cc2nc3sc(C(=O)NCCCO)c(N)c3cc2CS1,-92*
CCOC(=O)C1CCCN(C(=O)c2ccc3oc(CCc4ccccc4)nc3c2)C1 (stereo unspecified),-72*
CCSc1nnc(NC(=O)c2cccs2)s1,-138*
C#CCSc1nnc(-c2ccc([N+](=O)[O-])cc2)o1,-151*
CC(=O)Oc1ccc2occ(C(=O)c3ccccc3)c2c1,-134*
CCSc1nnc(NC(=O)C2Cc3ccccc3CN2S(=O)(=O)CC)s1 (stereo unspecified),-88*
Cc1ccc(NC(=O)c2c(C)nn(-c3ccccc3)c2Cl)cc1,-81*
COc1cc(NC(=O)c2cc3nc(C4CC4)cc(C(F)(F)F)n3n2)c(OC)cc1Cl,-70*
Cc1ccc(COc2cccc(/C=N/NC(=O)c3nnn(-c4nonc4N)c3C)c2)cc1,-152*
SMILES,aSyn UTR act
COc1cccc(-c2cn3nc(C)c(C)nc3n2)c1,-70*
CCOc1ccc(-c2cc(CCCC(=O)NCc3ccco3)no2)cc1,73
O=C(COc1ccccc1Cl)NC(=S)N1CCc2ccccc21,-87*
COc1ccc(-c2oc3ccc(N4CCOCC4)cc3c2C#CCO)cc1,-92*
Cc1cc(N2CCN(c3ccc([N+](=O)[O-])c4cccnc34)CC2)c2ccccc2n1,84
Cc1[nH]n(-c2ccc(Cl)cc2)c(=O)c1C=Nc1ccc(S(=O)(=O)N2CCOCC2)cc1,-69*
Clc1cccc(Nc2nc(-c3cccnc3)cs2)c1,-271*
c1ccc(CNc2ncnc3c2ncn3C2CCCCO2)cc1 (stereo unspecified),-104*
Cc1ccc(C(=O)Nc2ccsc2C(=O)O)cc1,-141*
Nc1nnc(-c2cc3ccccc3oc2=O)s1,-116*
Cc1cc(C(=O)N/N=C/c2cccc3ccccc23)c(C)o1,-62*
COc1cc(Cl)ccc1OCc1cc(C(=O)NC(C)Cc2cnccn2)no1 (stereo unspecified),-145*
O=C(Nc1ccccc1)c1ccc(NCC2CCCO2)c([N+](=O)[O-])c1 (stereo unspecified),-125*
O=C(Nc1ccc2oc(-c3ccccc3F)nc2c1)c1cncc(Br)c1,-65*
COCc1cccc(NC(=O)CCc2ccccc2)c1,-99*
CN(C)CCCn1cnc2c(c1=N)C(c1ccccc1)c1ccc3ccccc3c1O2 (stereo unspecified),90
CC1(C)Cc2c(c(N3CCOCC3)nc3sc4c(NCc5ccccc5)nnnc4c23)CS1,68
COc1ccc(S(=O)(=O)Nc2ccc(O)c3ccccc23)cc1,-68*
N/C(=N\OC(=O)c1ccccc1Br)c1cccc([N+](=O)[O-])c1,-77*
Cc1ccc(-n2c(C)cc(C(=O)COC(=O)c3ccc[nH]c3=O)c2C)cc1,-122*
N=C(N)SCc1nc2ccccc2c(=O)n1-c1ccccc1,-95*
Cc1cc(C(=O)Nc2cccc(-c3ccc(N4CCOCC4)nn3)c2)ccc1[N+](=O)[O-],-110*
Cc1csc(NC(=O)CSc2nnc(-c3ccoc3C)o2)n1,-111*
Cc1ccc(-n2cc3c(=O)n(C)c(=O)n(C)c3c2)cc1C,-107*
Cn1nccc1C(=O)N/N=C/c1c(O)ccc2ccccc12,92
SMILES,aSyn UTR act
CCOC(=O)c1ccc(COC(=O)c2ccc(-c3nnc(-c4ccccc4)o3)cc2)o1,-91*
Cc1ccc(C(=O)Nn2cnc3ccccc3c2=O)cc1C,-115*
CCCOc1ccc2c(C)c(CC(=O)OC)c(=O)oc2c1,-118*
CSc1ccccc1NC(=O)COc1ccccc1Cl,-65*
CC(=O)Nc1cccc(/C(C)=N/Nc2nc3ccccc3s2)c1,-224*
Cc1cccn2c(=O)c3cc(C(=O)NC4CCCC4)n(C)c3nc12,-93*
CCOC(=O)c1sc(Nc2nc(C)cc(C)n2)nc1C,84
Cc1cc(C(=O)Nc2cc(C(C)(C)C)on2)c(C)o1,-147*
COCCNC(=O)c1cc(-c2cccc(OC)c2)on1,-85*
CCN(CC)CCN(C(=O)/C=C/c1cccs1)c1nc2ccc(C)cc2s1,-79*
CCc1ccc(-c2ccc(C(=O)C(F)(F)F)[nH]2)cc1,-80*
CC(C(=O)N(C)C1CCS(=O)(=O)C1)N1C(=O)/C(=C/c2cccs2)SC1=S (stereo unspecified),-83*
Cc1ccc(Sc2ncccc2COC(=O)NC(C)C)cc1,-89*
